# Measurements: PubChem BioAssay AID834 (PCMD, 2007)
# Among all 85,000 compounds or so, about 120 (0.14%) were called active. Shown is part of a subset that was picked to be rich in actives. A number with no mark means an inactive call.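 How the source made its calls: active means inhibition above 20%; inactive means inhibition below 20%.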
# Assay: clotrimazole potentiators killing Candida biofilms, primary screen, with clotrimazole, Alamar Blue (AID 834);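 further: preformed 24 hr biofilms exposed to compound for 48 hr; 0% = biofilm without compound and 100% = blank killed by clotrimazole plus chlorhexidine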
# Settings: C. albicans biofilm + clotrimazole, at 6 µM, hits give high values
row,SMILES,inhibition
1,Cc1ccccc1CSCCNC(=O)c1ccc(Cl)c(S(=O)(=O)N2CCOCC2)c1,3.05%
2,O=C(Nc1ccccc1-c1nnn(CC(=O)N2CCCc3ccccc32)n1)c1cccc(Cl)c1,-4.65%
3,CCCCCCNCCn1cnc2c(N)ncnc21,8.75%
4,CC1CCCN(C(C(=O)Nc2ccc(C(C)C)cc2)c2ccc3c(c2)OCO3)C1 (stereo unspecified),6.31%
5,CC(C)OC(=O)CN1C(=O)C(=O)c2ccccc21,-1.96%
6,Cc1cc(C(=O)OC(C)C(=O)Nc2cccc(S(=O)(=O)N3CCOCC3)c2)c(C)o1 (stereo unspecified),0.93%
7,CCOC(=O)c1cnc(SCc2nc(N)nc(Nc3ccc(OC)cc3)n2)nc1N,1.79%
8,OC(c1ccccc1)c1nccn1Cc1ccccc1 (stereo unspecified),6.12%
9,C=CCNC(=O)c1cc2nc(C3CC3)cc(C(F)F)n2n1,3.65%
10,CC(=O)Oc1ccc(NC(=O)CCC2CCCCC2)c(C(=O)O)c1,4.27%
11,COC(=O)c1sc(=S)n(-c2ccc(Cl)cc2)c1C,5.98%
12,CCOc1ccc(NC(=O)N(CC(C)C)CC(C)C)cc1,-5.95%
13,CCOc1ccccc1NC(=O)c1cccnc1,4.81%
14,Cc1ccc(-c2cc(C(=O)NCC3CCCO3)c3ccccc3n2)o1 (stereo unspecified),5.01%
15,CCSc1nc(-c2ccc(OC)cc2)cc(-c2ccc(OC)cc2)c1C#N,3.4%
16,COc1ccccc1C(=O)N1CC2(C)CC1CC(C)(C)C2 (stereo unspecified),-0.87%
17,O=C(c1cccc(F)c1)N1CCC(O)(c2cccnc2)CC1,8.81%
18,COC(=O)c1sccc1-n1cccc1C(=O)C(=O)N1CCCCC1,6.37%
19,COc1ccc(C2C(C#N)=C(/N=C/N3CCOCC3)OC3=C2C(=O)CC(C)(C)C3)cc1OC (stereo unspecified),13.5%
20,Cc1ccc(-n2c(CNc3ccc(F)cc3)nnc2SCC(=O)N2CCOCC2)cc1,3.95%
21,O=C(Nc1cccc(NC(=O)c2ccco2)c1)c1cnccn1,4.07%

row,SMILES,inhibition
1,O=C(COC(=O)c1n[nH]c2ccccc12)NCc1ccccc1,1.24%
2,Cc1nnc(SCC(=O)NC2CCCC2)s1,1.39%
3,O=C(c1ccccc1Oc1ccccc1)N1CCN(c2ccc(F)cc2)CC1,6.89%
4,CCOc1ccccc1C(=O)NC1CC2CCCC(C1)N2Cc1ccccc1 (stereo unspecified),1.7%
5,O=S(=O)(NCCc1ccccc1)c1ccccc1,5.09%
6,CC1=NN(/C(=N\c2nnc(C)s2)Nc2ccccc2)[C@H](c2ccc(C)cc2)S1,4.3%
7,CCOC(=O)/C(C#N)=C\c1c(C)cc(C)c(COC(C)=O)c1C,5.54%
8,Cc1cccc(NC(=O)C2CC(=O)OC23CCCC3)c1 (stereo unspecified),-0.65%
9,CC(C)NC(=O)CSc1nnc(COc2ccccc2Cl)o1,5.07%
10,Cc1ccc(OC(=O)c2ccccc2C(=O)OCC(F)(F)C(F)F)cc1,-0.38%
11,CCOc1ccc(C(=O)NC(C(=O)NCc2ccccn2)C(C)C)cc1 (stereo unspecified),-4.48%
12,CCCOc1cc(C)c(S(=O)(=O)n2nnc3ccccc32)cc1C,2.8%
13,Cc1ccc(CNC(=O)COc2ccc(S(=O)(=O)NC(C)C)cc2)cc1,4.65%
14,CCC(C)NC(=O)c1cc(Cl)ccc1OC (stereo unspecified),3.81%
15,CCOC(=O)C1CSC(CC(=O)Nc2ccc(OCC)cc2)C(=O)N1 (stereo unspecified),3.56%
16,O=c1[nH][nH]c(C(F)(F)F)c1C=NCc1ccccc1Cl,-3.59%
17,Cc1ccc(-n2ccc(=O)c(C(=O)O)n2)cc1,2.26%
18,CCN1CCN(C(=O)C2(NC(=O)Nc3cccc(F)c3)CCCCC2)CC1,-2.53%
19,CC1CCN(S(=O)(=O)c2ccc(S(=O)(=O)NCc3ccco3)cc2)CC1,6.18%
20,COC(=O)c1ccccc1Oc1c(F)c(F)nc(N2CCOCC2)c1F,8.84%
21,O=C(NC1CCCCC1)C1CC(=O)N(CCc2ccccc2)C1 (stereo unspecified),5.26%

row,SMILES,inhibition
1,COCCNC(=O)Cn1cc(C(=O)c2cccs2)c2ccccc21,-3%
2,Cc1cccn2c(=O)c(/C=C(\C#N)S(=O)(=O)c3ccc(Cl)cc3)c(N3CCC(C(N)=O)CC3)nc12,45.2% (active)
3,Cc1nnc(SCC(=O)Nc2ncc3c(n2)CC(C)(C)CC3=O)s1,3.95%
4,COc1ccc(Nc2cc(=O)oc3ccccc23)cc1,5.52%
5,COc1ccc(NC(=O)Cn2c(=O)n(Cc3ccco3)c(=O)c3ccccc32)cc1,7.9%
6,Cn1c(-c2sc3cc(C(F)(F)F)cnc3c2-c2ccccc2)n[nH]c1=S,1.53%
7,C=C(Cl)COC(=O)C1C2C=CC(C2)C1C(=O)O (stereo unspecified),6.89%
8,CN(C)[C@@H]1C(=O)C(C(N)=O)=C(O)[C@@]2(O)C(=O)C3=C(O)c4c(O)ccc(Cl)c4[C@@H](O)[C@H]3C[C@@H]12,29.9% (active)
9,O=P(O)(CP(=O)(c1ccccc1)c1ccccc1)c1ccccc1O,7.77%
10,CCn1nnnc1SCC(=O)c1ccc(C)cc1C,-2.31%
11,CC1=NN(C(C)C)C(=O)C1,9.86%
12,Brc1ccc(-c2nnc(-c3ccccc3)o2)o1,6.11%
13,Fc1ccccc1/C=C1\CCCC2=C1Nc1ncnn1C2c1ccccc1F (stereo unspecified),56.5% (active)
14,CC(C)(C)c1nc2ccccc2c(=O)n1N1C(=O)c2ccccc2C1=O,1.87%
15,O=C(Cc1ccccc1)Nc1c(C(=O)N2CCCCCC2)cnn1-c1ccccc1,-2.24%
16,Cn1c2c(c(=O)n(C)c1=O)C(c1cccc([N+](=O)[O-])c1)Nc1ccccc1O2 (stereo unspecified),6.05%
17,COC(=O)c1ccccc1NC(=O)CN(Cc1ccc(Cl)cc1)S(C)(=O)=O,9.25%
18,Cc1ccc(/C=N/NC(=O)C2=NNC(c3ccccc3)(c3ccccc3)C2)c(O)c1,2.75%
19,CCOC(=O)c1c(NC(C)=O)sc2c(O)c(Br)ccc12,7.32%
